# Several values for one entry are separate records, joined by “and”; a condition that tells them apart may be missing. Equal entries are not always repeated. Inconclusive results are not listed. Where a call stands in place of a potency, no number is given. Some compounds were tested as several samples or in several runs, with calls that do not always agree. Activity calls are given as the source filed them. Unless noted, calls come from the whole dose curve; as a rule, active = well fitted curve in the direction sought with a large enough effect; inconclusive = small, poorly fitted or top-dose-only effect, or another doubt; inactive = no such curve, though single readings can be large; an effect the other way counts as inactive or inconclusive.
# Legend:
# [1] = target: phosphoglycerate mutase (Leishmania major) (UniProt Q4Q090); experiment: qHTS Validation Assay to Find Inhibitors of Phosphoglycerate Mutase (AID 504548); note: series mostly up to about 58 µM
# Outline: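 Lm PGAM 1.25nM final; 100 mM TEA pH 7.6, 5 mM MgCl2, 0.01% Tween-20; 45 min RT; Kinase-GloPlus, 10 min; end-point luminescence. Enzyme-free wells as negative controls.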
# [2] = target: Ubiquitin carboxyl-terminal hydrolase 1 (Homo sapiens) (UniProt O94782); experiment: Inhibitors of USP1/UAF1: Pilot qHTS (AID 504865); note: nearly all actives have a fitted effect of over 35% in size; note: potency is the fitted concentration of half-maximal effect
# Outline: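 USP1/UAF1 complex at 1 nM preincubated 15 min at room temperature with compound, then Ub-Rho substrate added at 150 nM final. Fluorescence (480/540 nm) read kinetically in 50 mM HEPES pH 7.8, 0.5 mM EDTA, 1 mM TCEP, 0.1 mg/ml BSA, 0.01% Tween-20.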
# [3] = qHTS for Inhibitors of ATXN expression: Validation of Cytotoxic Assay (AID 588349)
# Outline: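 Cytotoxicity counter-screen: ATP-based luminescent viability (CellTiter Glo) after 72 hr exposure of HEK293 cells to a compound titration at 37 degrees C.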
# [4] = qHTS for Inhibitors of ATXN expression: Validation (AID 588378); note: nearly all actives have a fitted effect of over 75% in size; note: potency is the fitted concentration of half-maximal effect
# Outline: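 HEK293 cells carrying ATXN2-firefly luciferase reporter, treated with compound 24 h at 37 °C. Viability read first by CellTiter-Fluor (405/525 nm), then reporter expression by Bright-Glo luminescence; controls were a known ATXN2 expression inhibitor and a luciferase inhibitor.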
# [5] = target: DNA dC->dU-editing enzyme APOBEC-3G (Homo sapiens) (UniProt Q9HC16); experiment: qHTS for inhibitors of Vif-A3G interactions: Validation (AID 588379)
# Outline: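 Yellow fluorescence (Ex 488, Em 500-530) of Vif-coexpressing HeLa A3G-eYFP cells, scanned by Acumen cytometer, reports blocked A3G degradation. Cells plated at 700/well overnight at 37 deg C before compound addition, then a further overnight compound incubation at 37 deg C.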
# [6] = target: Glucocorticoid receptor (Homo sapiens) (UniProt P04150); experiment: qHTS assay for small molecule agonists of glucocorticoid receptor signaling (AID 588532; active = well fitted curve in the direction sought with a large enough effect in the signal ratio, with a control signal flat; the % refers to the signal ratio); conditions: HeLa MMTV-bla, beta-lactamase ratio, agonist, 18 h; stronger effect = higher value; percent of dexamethasone control, DMSO zero
# Outline: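 Titration series, up to 92 uM, applied to GRE-bla HeLa cells for 18 h at 37 C. Detection by CCF4 FRET substrate after 2 h at RT.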
# [7] = qHTS assay for small molecule antagonists of peroxisome proliferator-activated receptor delta signaling (AID 588535; active = well fitted inhibition curve with a large enough effect in the signal ratio, with a control signal flat, not every such curve was filed as active; the % refers to the signal ratio;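 for max response: cells co-treated with a PPAR-delta agonist as stimulator during compound exposure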); conditions: HEK293T PPARd-UAS-bla, beta-lactamase FRET ratio, 18 h; 460 nm channel
# Outline: (§1)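 Inhibition of PPAR-delta response element-driven beta-lactamase expression is measured in HEK293T cells exposed to a compound titration series for 18 hrs at 37 C. Half-maximal inhibition comes from Hill equation fitting.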
# [8] = target: Peroxisome proliferator-activated receptor delta (Homo sapiens) (UniProt Q03181); experiment: as above
# Outline: as §1
# [9] = target: Thyroid hormone receptor beta (Homo sapiens) (UniProt P10828); experiment: qHTS assay for small molecule agonists of thyroid hormone receptor beta signaling (AID 588545; calls by dose curve)
# Outline: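 Stimulation of a TR-driven beta-lactamase reporter was quantified in GripTite HEK 293 cells. Compound series ran for 18 hrs; curves were normalized to T3 and DMSO controls and fitted to yield EC50.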
# [10] = target: Androgen receptor (Homo sapiens) (UniProt P10275); experiment: qHTS assay for small molecule agonists of androgen receptor signaling (AID 588515; active = well fitted curve in the direction sought with a large enough effect in the signal ratio, with a control signal flat; the % refers to the signal ratio); conditions: AR-UAS-bla HEK293, beta-lactamase ratio, agonist 16 h; stronger effect = higher value
# Outline: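 Stimulation of an AR-responsive β-lactamase reporter in GripTite HEK293 cells was measured after 16 h compound exposure at 37 °C, via CCF4 fluorescence after 2 h RT. EC50 from Hill fits, normalized to R1881 at 30 nM.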
# [11] = target: Peroxisome proliferator-activated receptor gamma (Homo sapiens) (UniProt P37231); experiment: qHTS assay for small molecule antagonists of peroxisome proliferator-activated receptor gamma signaling (AID 588537; active = well fitted inhibition curve with a large enough effect in the signal ratio, with a control signal flat, not every such curve was filed as active; the % refers to the signal ratio; note: potency is the fitted concentration of half-maximal effect)
# Outline: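 Compounds are tested as concentration series for inhibition of rosiglitazone-driven (50 nM) reporter expression in GeneBLAzer PPAR-gamma-UAS-bla HEK293 cells. After 16 h at 37 C, CCF4 substrate is added for 2 h at room temperature and blue/green fluorescence is measured.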
# [12] = target: Bile acid receptor (Homo sapiens) (UniProt Q96RI1); experiment: qHTS assay for small molecule antagonists of farnesoid X receptor signaling (AID 588526; calls by dose curve; note: potency is the fitted concentration of half-maximal effect)
# Outline: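 Concentration-response titrations were fitted to the Hill equation for half-maximal inhibition and maximal response, with data normalised to 50 uM chenodeoxycholic acid and DMSO control wells. Cells: FXR-UAS-bla HEK293T, dialyzed FBS.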
# [13] = target: Vitamin D3 receptor (Homo sapiens) (UniProt P11473); experiment: qHTS assay for small molecule antagonists of vitamin D receptor signaling (AID 588541; calls by dose curve;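 note: receptor activated by calcitriol during compound treatment; series mostly up to about 77 µM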)
# Outline: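 VDR-UAS-bla HEK293T cells (2000/well, 2% charcoal-stripped FBS) were treated with titrated compounds plus 1-alpha,25-dihydroxyvitamin D3 (50 nM or 3 nM final) for 16 h at 37 C. CCF4 beta-lactamase fluorescence was read; Hill fits gave IC50.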
# [14] = target: Vitamin D3 receptor (Homo sapiens) (UniProt P11473); experiment: qHTS assay for small molecule agonists of vitamin D receptor signaling (AID 588543; calls by dose curve)
# Outline: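 VDR-UAS-bla HEK293T cells, 2000/well, 2% charcoal-stripped FBS; compound titration 16 h at 37 C; CCF4 beta-lactamase ratio read. Normalized to 50 nM 1-alpha,25-dihydroxyvitamin D3 (100%) and DMSO; Hill fit gives EC50, efficacy.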
# Chain of Glucocorticoid receptor (Homo sapiens) (P04150 whole entry, looked up): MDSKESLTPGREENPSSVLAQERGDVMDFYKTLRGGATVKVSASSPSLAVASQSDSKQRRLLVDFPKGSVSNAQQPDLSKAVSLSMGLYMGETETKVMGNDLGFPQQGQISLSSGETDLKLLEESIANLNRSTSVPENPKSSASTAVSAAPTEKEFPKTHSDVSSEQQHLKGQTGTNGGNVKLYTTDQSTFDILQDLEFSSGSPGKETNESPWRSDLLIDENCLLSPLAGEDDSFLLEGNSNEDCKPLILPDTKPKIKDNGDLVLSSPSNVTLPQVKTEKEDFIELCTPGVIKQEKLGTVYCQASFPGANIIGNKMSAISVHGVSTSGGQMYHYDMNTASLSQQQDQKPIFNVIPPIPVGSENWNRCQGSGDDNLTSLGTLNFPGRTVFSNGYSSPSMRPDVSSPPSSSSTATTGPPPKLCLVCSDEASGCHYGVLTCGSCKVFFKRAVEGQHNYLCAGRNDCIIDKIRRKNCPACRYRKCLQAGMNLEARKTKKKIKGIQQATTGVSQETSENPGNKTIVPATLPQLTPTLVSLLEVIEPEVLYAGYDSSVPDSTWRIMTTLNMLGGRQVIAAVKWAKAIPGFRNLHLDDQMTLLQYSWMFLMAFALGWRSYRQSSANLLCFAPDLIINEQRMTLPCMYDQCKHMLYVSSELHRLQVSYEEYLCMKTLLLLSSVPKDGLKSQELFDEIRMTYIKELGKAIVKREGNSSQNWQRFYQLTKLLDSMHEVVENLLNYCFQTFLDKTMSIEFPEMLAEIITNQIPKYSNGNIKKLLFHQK
# Chain of Vitamin D3 receptor (Homo sapiens) (P11473 whole entry, looked up): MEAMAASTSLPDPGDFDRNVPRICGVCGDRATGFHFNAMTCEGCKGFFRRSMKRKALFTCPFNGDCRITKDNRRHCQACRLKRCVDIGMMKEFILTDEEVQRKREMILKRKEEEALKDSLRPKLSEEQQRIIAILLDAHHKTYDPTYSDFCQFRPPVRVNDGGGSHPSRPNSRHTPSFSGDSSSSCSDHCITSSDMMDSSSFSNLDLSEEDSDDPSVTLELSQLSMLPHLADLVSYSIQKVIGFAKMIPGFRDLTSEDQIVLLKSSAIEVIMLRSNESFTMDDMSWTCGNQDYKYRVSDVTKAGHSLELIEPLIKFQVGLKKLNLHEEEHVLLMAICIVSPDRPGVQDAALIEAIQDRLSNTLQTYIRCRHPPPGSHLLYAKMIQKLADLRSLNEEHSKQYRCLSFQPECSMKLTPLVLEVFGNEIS
# Chain of Thyroid hormone receptor beta (Homo sapiens) (P10828 whole entry, looked up): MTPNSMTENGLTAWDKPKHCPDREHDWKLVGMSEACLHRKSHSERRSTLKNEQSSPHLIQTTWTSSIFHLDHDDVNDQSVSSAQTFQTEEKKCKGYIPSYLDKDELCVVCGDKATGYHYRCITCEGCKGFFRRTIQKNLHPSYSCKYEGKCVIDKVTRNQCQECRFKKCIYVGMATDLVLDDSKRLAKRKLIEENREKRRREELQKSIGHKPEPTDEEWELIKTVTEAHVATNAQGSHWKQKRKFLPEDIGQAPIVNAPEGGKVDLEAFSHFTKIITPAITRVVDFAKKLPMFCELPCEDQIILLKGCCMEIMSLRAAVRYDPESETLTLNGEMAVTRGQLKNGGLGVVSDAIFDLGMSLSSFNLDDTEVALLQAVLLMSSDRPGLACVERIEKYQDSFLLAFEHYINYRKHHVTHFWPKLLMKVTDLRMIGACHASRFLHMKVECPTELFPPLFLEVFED
# Chain of phosphoglycerate mutase (Leishmania major) (Q4Q090 1-553): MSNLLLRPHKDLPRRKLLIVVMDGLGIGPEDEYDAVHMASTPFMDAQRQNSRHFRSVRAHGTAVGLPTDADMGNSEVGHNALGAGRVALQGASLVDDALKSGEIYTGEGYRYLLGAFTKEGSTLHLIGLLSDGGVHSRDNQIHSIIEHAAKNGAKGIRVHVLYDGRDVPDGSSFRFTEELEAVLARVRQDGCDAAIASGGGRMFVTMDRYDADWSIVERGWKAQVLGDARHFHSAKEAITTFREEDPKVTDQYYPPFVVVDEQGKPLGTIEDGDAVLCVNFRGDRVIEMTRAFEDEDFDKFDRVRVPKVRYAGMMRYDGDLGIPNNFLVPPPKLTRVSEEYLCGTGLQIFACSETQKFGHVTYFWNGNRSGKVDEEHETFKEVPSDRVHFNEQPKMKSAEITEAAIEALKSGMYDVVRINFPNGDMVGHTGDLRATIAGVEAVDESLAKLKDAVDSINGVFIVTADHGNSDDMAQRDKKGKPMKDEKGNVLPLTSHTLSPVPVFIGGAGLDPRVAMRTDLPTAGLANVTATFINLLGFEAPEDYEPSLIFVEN
# Chain of Ubiquitin carboxyl-terminal hydrolase 1 (Homo sapiens) (O94782 whole entry, looked up): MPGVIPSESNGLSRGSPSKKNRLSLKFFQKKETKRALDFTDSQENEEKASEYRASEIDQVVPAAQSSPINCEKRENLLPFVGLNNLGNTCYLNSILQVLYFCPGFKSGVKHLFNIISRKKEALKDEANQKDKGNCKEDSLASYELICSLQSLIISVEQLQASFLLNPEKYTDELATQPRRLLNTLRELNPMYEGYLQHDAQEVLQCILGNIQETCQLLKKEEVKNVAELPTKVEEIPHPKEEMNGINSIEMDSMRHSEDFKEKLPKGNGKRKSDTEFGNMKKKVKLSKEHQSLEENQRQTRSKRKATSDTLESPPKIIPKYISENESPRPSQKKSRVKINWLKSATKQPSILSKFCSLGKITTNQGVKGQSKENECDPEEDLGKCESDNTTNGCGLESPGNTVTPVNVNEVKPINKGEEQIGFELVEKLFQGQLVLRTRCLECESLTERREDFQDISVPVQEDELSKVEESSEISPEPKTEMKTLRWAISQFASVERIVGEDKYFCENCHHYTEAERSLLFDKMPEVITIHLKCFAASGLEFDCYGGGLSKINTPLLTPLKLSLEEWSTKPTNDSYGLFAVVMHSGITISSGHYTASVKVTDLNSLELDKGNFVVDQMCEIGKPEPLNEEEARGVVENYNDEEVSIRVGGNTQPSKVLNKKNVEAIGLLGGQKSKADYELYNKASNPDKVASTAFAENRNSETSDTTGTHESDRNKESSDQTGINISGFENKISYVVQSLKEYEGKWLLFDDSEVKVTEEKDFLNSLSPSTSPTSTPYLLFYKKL
# Chain of DNA dC->dU-editing enzyme APOBEC-3G (Homo sapiens) (Q9HC16 whole entry, looked up): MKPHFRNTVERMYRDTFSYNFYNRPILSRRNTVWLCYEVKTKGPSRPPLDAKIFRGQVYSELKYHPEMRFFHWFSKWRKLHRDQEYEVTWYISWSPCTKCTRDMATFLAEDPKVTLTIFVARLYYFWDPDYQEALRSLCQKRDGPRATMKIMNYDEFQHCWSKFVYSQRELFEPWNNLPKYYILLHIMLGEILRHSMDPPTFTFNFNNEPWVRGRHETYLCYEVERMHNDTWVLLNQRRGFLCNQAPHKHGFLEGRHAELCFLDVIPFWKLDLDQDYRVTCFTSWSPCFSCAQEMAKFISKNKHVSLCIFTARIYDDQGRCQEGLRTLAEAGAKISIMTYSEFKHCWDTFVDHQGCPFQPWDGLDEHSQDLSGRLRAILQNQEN
# Chain of Bile acid receptor (Homo sapiens) (Q96RI1 whole entry, looked up): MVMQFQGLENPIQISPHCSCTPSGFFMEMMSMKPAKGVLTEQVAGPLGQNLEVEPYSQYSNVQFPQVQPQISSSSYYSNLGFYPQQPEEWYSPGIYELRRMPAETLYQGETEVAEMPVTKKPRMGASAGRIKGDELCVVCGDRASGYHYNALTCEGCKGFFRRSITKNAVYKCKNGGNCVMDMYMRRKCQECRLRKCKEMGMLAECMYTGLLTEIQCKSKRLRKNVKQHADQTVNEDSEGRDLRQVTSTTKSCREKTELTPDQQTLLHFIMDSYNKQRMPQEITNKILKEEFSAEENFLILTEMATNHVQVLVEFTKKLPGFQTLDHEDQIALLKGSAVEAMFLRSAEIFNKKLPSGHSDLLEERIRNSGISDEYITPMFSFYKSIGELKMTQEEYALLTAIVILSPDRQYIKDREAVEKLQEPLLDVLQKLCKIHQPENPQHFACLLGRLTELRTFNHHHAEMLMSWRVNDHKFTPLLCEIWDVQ
# Chain of Peroxisome proliferator-activated receptor delta (Homo sapiens) (Q03181 whole entry, looked up): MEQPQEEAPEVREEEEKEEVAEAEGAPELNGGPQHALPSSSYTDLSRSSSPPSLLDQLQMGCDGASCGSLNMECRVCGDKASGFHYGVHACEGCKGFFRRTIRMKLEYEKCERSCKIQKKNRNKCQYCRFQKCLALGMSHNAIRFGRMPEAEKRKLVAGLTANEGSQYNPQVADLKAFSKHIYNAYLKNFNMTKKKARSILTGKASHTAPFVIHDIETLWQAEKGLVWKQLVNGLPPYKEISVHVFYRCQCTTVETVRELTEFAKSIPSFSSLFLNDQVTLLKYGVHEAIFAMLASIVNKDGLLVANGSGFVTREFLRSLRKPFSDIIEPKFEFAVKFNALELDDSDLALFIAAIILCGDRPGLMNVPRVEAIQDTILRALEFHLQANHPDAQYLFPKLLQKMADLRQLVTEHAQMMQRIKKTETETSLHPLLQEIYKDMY
# Chain of Peroxisome proliferator-activated receptor gamma (Homo sapiens) (P37231 whole entry, looked up): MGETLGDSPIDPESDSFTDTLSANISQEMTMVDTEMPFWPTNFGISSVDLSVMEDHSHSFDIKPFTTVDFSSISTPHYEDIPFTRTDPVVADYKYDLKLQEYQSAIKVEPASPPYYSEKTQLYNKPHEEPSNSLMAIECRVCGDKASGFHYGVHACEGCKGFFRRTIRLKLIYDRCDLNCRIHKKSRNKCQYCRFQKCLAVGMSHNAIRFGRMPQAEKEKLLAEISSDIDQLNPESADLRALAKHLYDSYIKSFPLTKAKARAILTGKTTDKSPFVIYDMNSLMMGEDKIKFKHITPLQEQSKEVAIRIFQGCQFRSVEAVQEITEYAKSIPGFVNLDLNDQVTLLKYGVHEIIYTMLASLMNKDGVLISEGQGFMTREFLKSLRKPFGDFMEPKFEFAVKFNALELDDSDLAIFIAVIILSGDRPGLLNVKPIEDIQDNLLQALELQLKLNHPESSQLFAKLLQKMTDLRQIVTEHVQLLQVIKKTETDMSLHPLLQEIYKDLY
compound,measurement,setting,value
CC(CCc1ccc(O)cc1)NCCc1ccc(O)c(O)c1 (stereo not given),outcome,[1],inactive
same,Potency,[2],inactive
NCCCCCC(=O)O,outcome,[1],inactive
same,Potency,[2],inactive
same,outcome,[3],inactive
same,Potency,[4],inactive
Cc1ccccc1N1C(=O)c2cc(S(N)(=O)=O)c(Cl)cc2NC1C (stereo not given),outcome,[1],inactive
same,Potency,[2],inactive
same,outcome,[3],inactive
same,Potency,[4],inactive
CC12CC3CC(C)(C1)CC(N)(C3)C2,outcome,[1],inactive
same,Potency,[2],inactive
same,outcome,[3],inactive
same,Potency,[4],inactive
CN(C)CCC=C1c2ccccc2C=Cc2ccccc21,outcome,[1],inactive
same,Potency,[2],inactive
same,outcome,[3],inactive
Clc1ccc2nsnc2c1NC1=NCCN1,outcome,[1],inactive
same,Potency,[2],inactive
same,outcome,[3],inactive
same,Potency,[4],inactive
CC(C(=O)O)c1cccc(C(=O)c2ccccc2)c1 (stereo not given),outcome,[1],inactive
same,Potency,[2],inactive
same,outcome,[3],inactive
same,Potency,[4],inactive
Nc1nc2c(ncn2COC(CO)CO)c(=O)[nH]1,outcome,[1],inactive
same,Potency,[2],inactive
same,outcome,[3],inactive
same,Potency,[4],inactive
COc1ccc(C2CNC(=O)C2)cc1OC1CCCC1 (stereo not given),outcome,[1],inactive
same,Potency,[2],inactive
same,outcome,[3],inactive
same,Potency,[4],inactive
COc1ccccc1N1CCN(CC(O)COc2cccc3ccccc23)CC1 (stereo not given),outcome,[1],inactive
CN1CCN(CCCN2c3ccccc3Sc3ccc(Cl)cc32)CC1,outcome,[1],inactive
O=C(C1CCCCC1)N1CC(=O)N2CCc3ccccc3C2C1 (stereo not given),outcome,[1],inactive
same,Potency,[2],inactive
same,outcome,[3],inactive
same,Potency,[4],inactive
Clc1ccc2c(c1)C(N1CCNCC1)=Nc1ccccc1O2,outcome,[1],inactive
same,Potency,[2],inactive
CCc1cccc2c3c([nH]c12)C(CC)(CC(=O)O)OCC3 (stereo not given),outcome,[1],inactive
same,Potency,[2],inactive
same,outcome,[3],inactive
same,Potency,[4],inactive
NC(=O)NO,outcome,[1],inactive
same,Potency,[2],inactive
same,outcome,[3],inactive
same,Potency,[4],inactive
CC(C)NCC(O)COc1ccc(CCOCC2CC2)cc1 (stereo not given),outcome,[1],inactive
same,Potency,[2],inactive
same,outcome,[3],inactive
same,Potency,[4],inactive
O=C1Cc2cc(CCN3CCN(c4nsc5ccccc45)CC3)c(Cl)cc2N1,outcome,[1],inactive
C[C@H]1c2cccc(O)c2C(O)=C2C(=O)[C@]3(O)C(O)=C(C(N)=O)C(=O)[C@@H](N(C)C)[C@@H]3[C@@H](O)[C@@H]21,outcome,[1],inactive
same,Potency,[2],inactive
same,outcome,[3],inactive
same,Potency,[4],inactive
COc1nc(C)nc(Cl)c1NC1=NCCN1,outcome,[1],inactive
same,Potency,[2],inactive
same,outcome,[3],inactive
same,Potency,[4],inactive
CCCCc1oc2ccccc2c1C(=O)c1cc(I)c(OCCN(CC)CC)c(I)c1,outcome,[1],inactive
NCCc1cnc[nH]1,outcome,[1],inactive
same,Potency,[2],44.7 µM (active) and inactive
same,outcome,[3],inactive
same,Potency,[4],inactive
COc1cc2nc(N(C)CCCNC(=O)C3CCCO3)nc(N)c2cc1OC (stereo not given),outcome,[1],inactive
same,Potency,[2],inactive
same,outcome,[3],inactive
same,Potency,[4],inactive
NC(CO)C(=O)NNCc1ccc(O)c(O)c1O (stereo not given),outcome,[1],inactive
same,Potency,[2],inactive
same,outcome,[3],inactive
same,Potency,[4],inactive
OCCN1CCN(CCCN2c3ccccc3Sc3ccc(C(F)(F)F)cc32)CC1,outcome,[1],inactive
Cc1cc(C(C)(C)C)cc(C)c1CC1=NCCN1,outcome,[1],inactive
same,Potency,[2],inactive
same,outcome,[3],inactive
CCCNCC(O)COc1ccccc1C(=O)CCc1ccccc1 (stereo not given),outcome,[1],inactive
CCC1(C)CC(=O)NC1=O (stereo not given),outcome,[1],inactive
same,Potency,[2],inactive
same,outcome,[3],inactive
same,Potency,[4],inactive
COc1ccccc1OCC(O)CN1CCN(CC(=O)Nc2c(C)cccc2C)CC1 (stereo not given),outcome,[1],inactive
same,Potency,[2],inactive
same,outcome,[3],inactive
same,Potency,[4],inactive
CCN1CCCC1CNC(=O)c1cc(S(=O)(=O)CC)c(N)cc1OC (stereo not given),outcome,[1],inactive
same,Potency,[2],inactive
same,outcome,[3],inactive
same,Potency,[4],inactive
CN(C)c1nc(N(C)C)nc(N(C)C)n1,outcome,[1],inactive
same,Potency,[2],inactive
same,outcome,[3],inactive
same,Potency,[4],inactive
CC1COc2c(N3CCN(C)CC3)c(F)cc3c(=O)c(C(=O)O)cn1c23 (stereo not given),outcome,[1],inactive
same,Potency,[2],inactive
same,outcome,[3],inactive
same,Potency,[4],inactive
COc1ccccc1OCCNCC(O)COc1cccc2[nH]c3ccccc3c12 (stereo not given),outcome,[1],inactive
same,Potency,[2],inactive
CN1C(C(=O)Nc2ccccn2)=C(O)c2ccccc2S1(=O)=O,outcome,[1],inactive
same,Potency,[2],inactive
same,outcome,[3],inactive
same,Potency,[4],inactive
same,outcome,[5],inactive
Fc1ccc([C@@H]2CCNC[C@H]2COc2ccc3c(c2)OCO3)cc1,outcome,[1],inactive
same,Potency,[2],inactive
same,Potency,[4],35.5 µM (active)
Clc1ccc(C(c2ccccc2Cl)C(Cl)Cl)cc1 (stereo not given),outcome,[1],inactive
same,Potency,[2],inactive
same,outcome,[3],inactive
same,Potency,[4],inactive
same,activation,[6],-3.98% (inactive)
same,max response,[7],-16.9%
same,outcome,[8],inactive
same,outcome,[9],inactive
CN(Cc1cnc2nc(N)nc(N)c2n1)c1ccc(C(=O)N[C@@H](CCC(=O)O)C(=O)O)cc1,outcome,[1],inactive
same,Potency,[2],inactive
same,outcome,[3],inactive
same,Potency,[4],inactive
same,outcome,[5],inactive
same,activation,[10],0.214% (inactive)
same,Potency,[11],0.447 µM (active)
same,outcome,[9],inactive
O=c1c(-c2ccc(O)cc2)coc2cc(O)cc(O)c12,outcome,[1],inactive
same,Potency,[2],inactive
same,outcome,[3],inactive
same,Potency,[4],inactive
same,Potency,[12],25.1 µM (active)
same,activation,[6],-14.7% (inactive) and -3.51% (inactive)
same,outcome,[13],inactive
same,outcome,[14],inactive
same,outcome,[9],inactive

# Reference: PubChem BioAssay (NCATS)
